Results taken from the supplement of paper PMC4466236.
The full ranking holds about 33,000 sequences; the median of “E-score (dimensionless, -0.5 to 0.5)” is about -0.058, and the highest 2% start at about 0.35. This is one part of a sample in which the highest values are shown more often than they occur.

test system: MvaT; assay: PBM 8-mer E-score (mean of HK and ME arrays) (E-score (dimensionless, -0.5 to 0.5)); higher = stronger relative binding preference
Method: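 Protein binding microarray: GST-tagged full-length MvaT (P. aeruginosa PAO1) bound to two universal double-stranded 60-mer arrays (ME and HK), each with a constant 25-mer primer and a variable 35-mer region covering all 8-mers. The 8-mer E-score (rank-based, range -0.5 to 0.5, >0.45 = specific binding) is the mean of the two arrays.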

Row | Sequence | PBM 8-mer E-score
1 | GGACACGA | -0.163
2 | CCTTTTGA | -0.074
3 | AATTATCC | 0.296
4 | ATCATAAG | 0.161
5 | TAAATACA | 0.35
6 | TCCATCAA | -0.032
7 | CTCTCATA | 0.00755
8 | GAGGTAGC | -0.211
9 | AAATTTAC | 0.11
10 | CGTATAAA | 0.209
11 | GAATATTC | 0.349
12 | AATGTTTG | 0.212
13 | ACTGTAAT | 0.351
14 | CTCATATA | 0.324
15 | CGAATTTA | 0.157
16 | ATATAGTC | 0.361
17 | ATGCGTCC | -0.205
18 | AATATCAT | 0.294
19 | AGATTTAA | 0.273
20 | GGTCCGAA | -0.0643
21 | AGTTAAAT | 0.383
22 | CCGTTATA | 0.308
23 | GTTATTCA | 0.236
24 | CATTATCC | 0.235
25 | AATATAAT | 0.449

Row | Sequence | PBM 8-mer E-score
26 | ACAATTTA | 0.353
27 | AAACAACA | 0.214
28 | CTCGTAAG | -0.0264
29 | CTTTAAAC | 0.229
30 | ATGTATTC | 0.152
31 | ATTTATTG | 0.379
32 | ATATAATC | 0.415
33 | ATTATAGG | 0.304
34 | GCATACCA | -0.104
35 | AGATTAAC | 0.173
36 | AGCACGGA | -0.111
37 | GAAGCAAC | -0.0872
38 | AAAATATG | 0.251
39 | ACCCATTA | 0.241
40 | ATATGTAA | 0.309
41 | GAACATTC | -0.0126
42 | AACTAGTT | 0.392
43 | CAGGGTTC | -0.251
44 | ATCTTCAA | 0.0478
45 | CAACCCGC | -0.00327
46 | AACCGACG | -0.000494
47 | GATACCGA | 0.0372
48 | CTACGATC | 0.0594
49 | ATTTAATA | 0.411
50 | AGGACTCG | -0.265

Row | Sequence | PBM 8-mer E-score
51 | GCCGATGA | -0.199
52 | AACCTCCC | -0.253
53 | AATTTTAA | 0.321
54 | GAATAGAA | 0.105
55 | CTTAAATC | 0.0452
56 | GTATAAAA | 0.216
57 | CGCGTGAG | -0.167
58 | AATCTGCT | -0.0198
59 | AGTAGGTG | -0.0642
60 | TCGCCAAA | -0.0154
61 | GGGAACTA | -0.0248
62 | AGTGGTAG | 0.00056
63 | GAATTATA | 0.374
64 | CCTACGAG | -0.148
65 | TAGGAAAA | 0.015
66 | CGGCTGCC | -0.286
67 | AGAGGCGC | -0.328
68 | AGATAGAT | 0.152
69 | ACATTGCC | 0.0616
70 | AAATAAGC | 0.275
71 | AGCCTGTA | -0.00993
72 | GAGACCAC | -0.107
73 | GCATTATA | 0.309
74 | ATAATTAA | 0.456
75 | CCAAACGC | -0.0718

Row | Sequence | PBM 8-mer E-score
76 | GTGTATAA | 0.202
77 | CCTAATAA | 0.266
78 | GAATATAC | 0.298
79 | GATTTAGC | 0.024
80 | ACTTATAA | 0.419
81 | AACGTAGT | 0.000134
82 | ACTTTTTC | 0.0911
83 | AGGAGGAA | -0.174
84 | AGTTAACA | 0.348
85 | AAGCCGGA | -0.238
86 | AAGATATC | 0.26
87 | TGATAACA | 0.16
88 | CTTGCAAG | 0.114
89 | TAAAGTAA | 0.365
90 | CGCTATTA | 0.18
91 | AAAAGTTC | 0.277
92 | AAATTGCT | 0.214
93 | CTACCGCA | -0.134
94 | ATTTACTG | 0.247
95 | AGACTTGG | -0.179
96 | CTATGTTA | 0.278
97 | GAGTAGAA | 0.0154
98 | CACTTATG | 0.12
99 | AGCCTTCG | -0.32
100 | GTATATAA | 0.401

Row | Sequence | PBM 8-mer E-score
101 | ATCTATAC | 0.138
102 | AATAATCT | 0.314
103 | AAAACTTG | 0.1
104 | CTTCACTC | -0.239
105 | ATAAAAAC | 0.274
106 | CGCACGTA | -0.1
107 | ATTTAAGC | 0.309
108 | AGCAGACG | -0.169
109 | GATAGAAA | 0.105
110 | CAATAGTA | 0.264
111 | GATTTATA | 0.398
112 | AAATTAAC | 0.27
113 | CTTTAAAA | 0.287
114 | AAATATCG | 0.295
115 | AAATAAAA | 0.419
116 | CCTGCCTC | -0.249
117 | AAATGTAC | 0.14
118 | GCTCAAAC | 0.0144
119 | ACAGTCTA | -0.0014
120 | AGCTAATC | -0.0533
121 | CACGTCTC | -0.173
122 | AGTTATAT | 0.437
123 | GCATTTAA | 0.326
124 | CCTTAATA | 0.298
125 | CTAATCAA | 0.102

Row | Sequence | PBM 8-mer E-score
126 | ATATTAAC | 0.434
127 | TACTTAAA | 0.302
128 | AATAAGGT | 0.224
129 | TAGAGACA | 0.123
130 | TTAAGAAA | 0.242
131 | AAAAATAC | 0.158
132 | CATATAAA | 0.365
133 | ATTACCGA | 0.0931
134 | CATATATA | 0.451
135 | GAAATTAC | 0.247
136 | GGGCCACC | -0.382
137 | ATCATCGG | -0.0977
138 | CATAAAAA | 0.179
139 | AAAAAAAT | 0.227
140 | AAATATTT | 0.463
141 | CAAGTAGA | 0.141
142 | AGAAAGAC | 0.00959
143 | AAATATCA | 0.304
144 | CCTTTGAG | -0.158
145 | GAGTTCAA | 0.174
146 | AATAATAA | 0.478
147 | AGAAACGG | -0.0989
148 | TACGAGCA | -0.0785
149 | GGATAAGA | 0.0379
150 | AATCATAA | 0.306

Row | Sequence | PBM 8-mer E-score
151 | AAGTTACA | 0.264
152 | CTAATAGA | 0.184
153 | GAAAGGGC | -0.199
154 | GGCCCCTA | -0.222
155 | ACTTTATA | 0.39
156 | GAATTAAA | 0.385
157 | CCTTATTA | 0.292
158 | AATTACAT | 0.327
159 | ACAATCAC | 0.00599
160 | GACATAGA | 0.0048
161 | CGCTGTAC | -0.228
162 | ATAATACA | 0.407
163 | AAGTTAAA | 0.411
164 | AGGCATCG | -0.134
165 | ATAATAGG | 0.291
166 | TATAAAAA | 0.371
167 | TACTTATA | 0.389
168 | AATTATTG | 0.351
169 | ATTCATTA | 0.219
170 | ACATATGC | 0.129
171 | CCCTCACA | -0.151
172 | CATTTTAA | 0.176
173 | TGATGGAA | 0.0193
174 | AAATTATG | 0.233
175 | AGTTTTAT | 0.351

Row | Sequence | PBM 8-mer E-score
176 | CAGCGAGC | -0.199
177 | AATTGTAA | 0.305
178 | CGCCCAAC | -0.0513
179 | ATTTAAAC | 0.398
180 | ATAAGTAA | 0.371
181 | ACAAATAA | 0.38
182 | ACTGTTAT | 0.306
183 | AGTATAGG | 0.0335
184 | TATATGCA | 0.412
185 | ATATAAGA | 0.388
186 | ATTAAATC | 0.382
187 | CTCTACTC | -0.0821
188 | ATTATGTA | 0.377
189 | AAATTCAA | 0.226
190 | AAGTATAA | 0.379
191 | ATGATCAA | 0.176
192 | ATTATCTC | 0.157
193 | TCTGAGAA | -0.0369
194 | AATAATTC | 0.344
195 | AGGTCGTG | -0.0505
196 | AGTAAAAT | 0.308
197 | GGCGGTTA | -0.177
198 | TACATATA | 0.402
199 | ATAACTGC | 0.286
200 | GCCGCTCA | -0.105

Row | Sequence | PBM 8-mer E-score
201 | ATCTAATA | 0.321
202 | CATACTAG | 0.203
203 | GCAATTAA | 0.324
204 | CCCTGTTA | -0.0586
205 | AAAACCTT | 0.103
206 | GGTATACA | 0.201
207 | ACACGAGT | -0.0299
208 | AATATGAA | 0.329
209 | TTAATAAA | 0.432
210 | ATAAATGC | 0.279
211 | AATATAAG | 0.351
212 | CCTAACCG | -0.115
213 | AACAACTT | 0.358
214 | TGGCAACA | -0.122
215 | CATCTCCG | -0.186
216 | CTGAAAAG | -0.0791
217 | ATACCGAG | -1.06e-05
218 | AAGTGCGT | -0.0188
219 | ATTTTCGA | 0.0907
